# Experimental data: PubChem BioAssay AID1347426 (Functional Genomics Laboratory (NCATS/FGL), 2020)
# Screen size: about 31,000 sequences; about 1,400 (4.5%) were called active. The full list was thinned out, with actives kept by preference. Unmarked numbers belong to inactive results.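 Rule for the calls: active = median seed-adjusted z-score above 1 or below -1; inactive = the rest.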
# Test: Novel Modifiers of Survival Motor Neuron (SMN) Protein: Gene Identification via Genome-wide siRNA Screen;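 note: luminescence tracks full-length SMN protein made from the SMN2 reporter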
# Conditions: HEK293T SMN2-luciferase reporter, siRNA knockdown, 72 h; actives lie on both sides
# In short: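 HEK293T cells stably expressing an SMN2 splicing/cDNA-luciferase reporter were reverse-transfected with a druggable-genome siRNA library and read by luminescence at 72 hours; hits defined by MAD score above 1.0 or below -1.0.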
row,Sequence,median seed-adjusted z-score
1,CUUUAAGACUCAUAACGAATT against GTF2E2,-1.32 (active)
2,CCCAGAGCUUCAAAGUGUATT against HSD17B1,-0.569
3,CAGUCCCAAUUUCCACUUUTT against PCDHB2,0
4,GAAUCUCUGUAGCCGAUGATT against CPA1,-0.187
5,GCUUAUGGAUGGAGACCAATT against RNF34,-0.0857
6,GCUACUCCCUGAUUCAGAATT against SLC2A7,-0.0337
7,CCCUGGACGCUGAUGAGUUTT against CAPS,-1.25 (active)
8,GGAUAGUUUUUCGAAUUAATT against MYO9A,-0.567
9,GCAGAUACAUUGAUCGCAUTT against PRPF8,-1.54 (active)
10,CAAAAUGCAUUAGCUGAAATT against VIP,1.52 (active)
11,GCAUGUUCCAGAUCUAUCATT against DRD5,-0.18
12,GACUGACGAUGACACGGAATT against KPNA6,-1.54 (active)
13,GAAAGACAGAUCAAGAUUUTT against HOXB7,-0.153
14,CUAUAGCUGUCUCCCAGAATT against PRICKLE2,-1.12 (active)
15,CUGCUACCUCUGACCCAAATT against DTD1,-1.58 (active)
16,CCAGUUUCAUUAUACAUCATT against ZNF211,-0.173
17,GGAGGAUCUUGUACCCAGATT against PNKP,-0.0563
18,GGACUGAGCUUCUCAAUGUTT against FOLR1,-1.31 (active)
19,GAGAUAUUUGAGUCGUUAATT against GBP7,0
20,GCAGCUGUUUGGAACCAAATT against TRIM47,0.707
21,GCGACCAACUGAUUGUCGATT against PTPRZ1,1.73 (active)
22,GCGGGAGCAUUAUCUCAAATT against ZNF341,0.356
23,GAGCCGCUGGUGUAUCUUUTT against TLR4,0.113
24,CGACUUCAUUGUAAAGAAATT against LIPF,0.54
25,CCAUAUUAAUGUCCAUGAUTT against PCDHB7,0.365
26,GAGUUAUGCAAGACAGUAUTT against MYSM1,-0.116
27,CAAAUUGCCUCGUCAAAGATT against DNTT,0.316

row,Sequence,median seed-adjusted z-score
1,GGAGGAUCAAUUUAUCAGATT against VDAC2,0.648
2,ACAUCUAUUUGUGACCUUATT against NHLH2,0
3,GCAUCUACGAGUUCAUCAUTT against FOXG1,0.749
4,UGACGACACUGACCGCAGATT against UBE2S,0.348
5,CGAUGGAGAUGUUUCGGGATT against KCNA2,-1.03 (active)
6,GACCUUCCACAGUACAUCATT against MAST3,-0.642
7,GCUUCGAAUGGAUCUAGAATT against MYH8,0.0648
8,GGACUUACCUCAAUCAGAUTT against ZDHHC13,-0.381
9,GGAUACAAAGCACAUAACATT against UBE2D4,0.232
10,CGGGAGUGGUUUUCAGAGATT against APOC1,0
11,GAGUGUAUGUGAUCAUCGATT against PRKCE,0.568
12,GAAUGAAGGUUUAUAUUGATT against EPHB3,-0.407
13,CAUCAAAUAUGACAACUUUTT against GALNTL4,0
14,CCAGGCUAUUUGUACCGAUTT against CCR6,0.103
15,CGAACAAAACGGGCCUGGATT against FOXA2,0.883
16,GGCUUCUUGUCCAACCCUATT against CILP,0.0436
17,GGAUUGAGCGCAUCAAGGUTT against GNG7,-0.205
18,GCACGACUUUGUACUCAGATT against HES5,-0.00853
19,ACAGCCGCAUGAACAAGGATT against B3GNT7,-1.05 (active)
20,GCACGGAAUUUGAACAGUATT against SOX17,-0.46
21,GCUUUGUGGUGUGGAGUAUTT against LTB4R,0.498
22,AGAUCUCCAUGGUCAGGAUTT against ACCN4,-0.512
23,GAUGCGAUAUUAAUGGGAATT against SMYD4,0.272
24,GAUCCUCAGUAAACCUAUUTT against DDX46,-1.24 (active)
25,GGCCGUAACCUCAACCGUUTT against SNX33,-0.246
26,GCAACUACGUGACUCGCUATT against SMUG1,-1.38 (active)
27,GGAGAUCGUUCUGCACAGATT against PAEP,-0.0632
